# Hits are enriched below; roughly 11% of the tested compounds scored in any of these assays.
# IMPase Li cell: qHTS Assay for Identifying the Cell-Membrane Permeable IMPase Inhibitors: Potentiation with Lithium; CHO-M1 cells, IP1 TR-FRET (IP-One), carbachol + lithium; AID 1457, 2008; Potency, µM (doses to about 59.4 µM), most hits filed as inhibitors; 210,000 tested, 0.35% active;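 note: IP1 builds up when IMPase is blocked and the TR-FRET signal falls; nearly all actives have a fitted effect of over 50% in size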
#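 CHO cells stably expressing M1 receptor (2000/well) were cultured 16–30 h, then exposed to compounds with a small lithium addition for 30 min at 37C. IP1 was measured by TR-FRET competition; AC50 from Hill fits.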
# HPGD inh: qHTS Assay for Inhibitors of HPGD (15-Hydroxyprostaglandin Dehydrogenase); AID 894, 2007; 150,000 tested, 4.3% active; purified HPGD, NADH fluorescence kinetic, PGE2 substrate; 15-hydroxyprostaglandin dehydrogenase [NAD(+)] (Homo sapiens), P15428; Potency, µM, usual class: inhibitors; active = well fitted inhibition curve with a large enough effect, not every such curve was filed as active; inconclusive = small, poorly fitted or top-dose-only effect, or another doubt; inactive = no such curve, though single readings can be large or run the other way
#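 20 nM HPGD preincubated 15 min at room temperature with compound in 50 mM Tris-HCl pH 8, 0.01% Tween 20. Started with 1 mM NAD+ and 30 uM prostaglandin E2; NADH fluorescence (360/450 nm) read 5 times over 30-s intervals, last minus first.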
# IMPase cell inh: qHTS Assay for Identifying the Cell-Membrane Permeable IMPase Inhibitors. Inositol monophosphatase 1 (Rattus norvegicus), P97697. AID 901, 2007. CHO-M1 cells, IP1 accumulation, HTRF TR-FRET ratio. inhibition (IP1 accumulation), % at 46.1 µM. 120,000 tested, under 10 active; active = well fitted curve in the direction sought with a large enough effect in the signal ratio, not every such curve was filed as active; inconclusive = small, poorly fitted or top-dose-only effect, or a change in a side signal; inactive = no such curve, though single readings can be large or run the other way; the % refers to the signal ratio;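 note: cells stimulated with carbachol in lithium chloride buffer; higher means more IMPase inhibition seen as more IP1 and lower FRET ratio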
#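 Elevated IP1 in lysates lowers TR-FRET signal (665/620 ratio and 620 channel reported). Cells were CHO-M1, given carbachol (50 uM as added) plus 50mM LiCl, pH 7.4, 30 min, 37C; compounds titrated up to 46 uM; AC50 by Hill equation.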
# ALOX12 inhib: qHTS Assay for Inhibitors of 12-hLO (12-human lipoxygenase) | AID 1452, 2008 | 150,000 tested, 0.12% active | Potency, µM (highest dose often 57.1 µM), actives largely listed as inhibitors | purified 12-hLO, xylenol orange hydroperoxide absorbance; note: nearly all actives have a fitted effect of over 55% in size
# Target sequence (P18054 whole entry, looked up): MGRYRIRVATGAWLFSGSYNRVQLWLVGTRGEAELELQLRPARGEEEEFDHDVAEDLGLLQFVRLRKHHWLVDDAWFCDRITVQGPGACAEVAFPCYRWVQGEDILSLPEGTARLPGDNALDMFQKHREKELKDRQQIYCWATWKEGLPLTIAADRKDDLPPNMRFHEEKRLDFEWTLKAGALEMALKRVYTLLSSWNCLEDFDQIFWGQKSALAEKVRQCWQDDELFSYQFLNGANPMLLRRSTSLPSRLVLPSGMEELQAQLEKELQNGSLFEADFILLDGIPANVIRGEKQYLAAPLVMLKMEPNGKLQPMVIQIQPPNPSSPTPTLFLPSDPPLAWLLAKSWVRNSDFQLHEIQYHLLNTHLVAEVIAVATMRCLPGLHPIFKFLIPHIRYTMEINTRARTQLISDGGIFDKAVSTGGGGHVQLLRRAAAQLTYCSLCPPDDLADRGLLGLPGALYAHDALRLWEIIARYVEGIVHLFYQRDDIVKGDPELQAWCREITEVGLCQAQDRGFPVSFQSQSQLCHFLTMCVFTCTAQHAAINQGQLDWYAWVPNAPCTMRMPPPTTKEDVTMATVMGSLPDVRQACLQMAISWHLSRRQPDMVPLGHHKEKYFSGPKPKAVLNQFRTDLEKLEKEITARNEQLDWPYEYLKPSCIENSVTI
#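 Purified human 12hLO (150 nM final) was preincubated with compounds for 15 min at room temperature in 25 mM Hepes pH 7.0, 0.01% Triton X-100, then reacted with 40 uM arachidonic acid for 30 min. Hydroperoxide was detected with ferrous iron/xylenol orange.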
# ALDH1A1 inh: qHTS Assay for Inhibitors of Aldehyde Dehydrogenase 1 (ALDH1A1). Aldehyde dehydrogenase 1A1 (Homo sapiens), P00352. Purified ALDH1A1, NADH fluorescence, propionaldehyde substrate. Potency, µM (series often up to 75.3 µM), most hits filed as inhibitors. 220,000 tested, 7.3% active. AID 1030, 2008; active = well fitted inhibition curve with a large enough effect, not every such curve was filed as active; inconclusive = small, poorly fitted or top-dose-only effect, or another doubt; inactive = no such curve, though single readings can be large or run the other way
# PNC assembly inh: High Content Assay for Compounds that inhibit the Assembly of the Perinucleolar Compartment; PC3M PTB-GFP, PNC prevalence imaging, 16 h; stronger effect = lower value; activity change (PNC), negative = inhibition, % at 10 µM; 140,000 tested, 3.1% active;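 active = readout at or below -70, meaning at least 70% loss of cells showing the perinucleolar compartment, a nuclear body marking cancer cells; inconclusive = readout between -30 and a set limit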
#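 Read-out is percentage of cells bearing a perinucleolar compartment, from automated 20x imaging of fixed, Hoechst-stained PC3M PTB-GFP cells. Cells were seeded 4 h, then exposed 16 h to compound (23 nl of library stock) in duplicate plates.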
# Numbers stand for hits; – = inactive; ? = inconclusive; · = not tested or not shown; [ ] = dose if it differs, or a comment. Unless noted, calls come from the whole dose curve; as a rule, active = well fitted curve in the direction sought with a large enough effect; inconclusive = small, poorly fitted or top-dose-only effect, or another doubt; inactive = no such curve, though single readings can be large; an effect the other way counts as inactive or inconclusive.
SMILES,IMPase Li cell,HPGD inh,IMPase cell inh,ALOX12 inhib,ALDH1A1 inh,PNC assembly inh
Cc1cc(C(=O)COC(=O)c2ccco2)c(C)n1Cc1ccco1,–,·,·,·,?,·
CN1CCN(C(=O)c2ccc3c(c2)NC(=O)C(C)(C)O3)CC1,–,8.9µM,?,–,–,–
CC(=O)O[C@@]1(C(C)=O)CCC2C3C=C(Cl)C4=CC(=O)C5CC5[C@@]4(C)C3CC[C@]21C (stereo partly drawn),–,–,·,–,–,·
Cc1cc[n+](-c2[nH]c(=O)sc2/C=N/NC([S-])=Nc2ccccc2)cc1,–,–,–,–,25µM,–
COCC(=O)N1CCC2(CCCN(Cc3ccc(C#N)cc3)C2)CC1,–,–,·,–,–,·
CC(C)CN1CC[C@@]2(CCCN(C(=O)c3cccc(F)c3)C2)C1,–,–,·,–,–,·
COc1ccc(NC(=O)c2cccc(OS(=O)(=O)N(C)C)c2)cc1,–,·,·,·,4µM,·
Cc1cccc(NC(=O)CSc2nnc3c4ccccc4n(C)c3n2)c1,·,·,–,·,·,·
COc1ccccc1-n1c(C)c2c(OC)cccc(=O)c2c1C,–,11µM,·,–,?,?
C#CCOC(=O)[C@H](N)CC(N)=O,–,–,·,–[11.4 µM],–[13.5 µM],·
CCOC(=O)c1sc(N2N=C(C)/C(=C\c3ccc(OCC(=O)OC)cc3)C2=O)nc1C,–,28µM,–,–,14µM,–
COC(=O)c1c(N)n(-c2ccc(OC)c(OC)c2)c2nc3ccccc3nc12,·,·,–,·,·,·
CN(C)CCN(C(=O)c1ccc(N2C(=O)CCC2=O)cc1)c1nc2cc3c(cc2s1)OCO3,–,·,·,·,20µM,·
COc1ccc(-c2cc(C(F)(F)F)nc(SCCC(=O)Nc3ccc(O)cc3)n2)cc1,·,·,–,·,·,·
CCOC(=O)C1CCC(CN(Cc2ccccc2)S(=O)(=O)c2ccc([N+](=O)[O-])cc2)CC1 (stereo not drawn),–,–,–,–,–,–
CN1CCc2nc(SCC(=O)Nc3cccc(F)c3)c(C#N)c(-c3cccs3)c2C1,–,–,–,–,8.91µM,–
Cc1cccc(OCC(=O)NC(=S)Nc2ccc(S(=O)(=O)NC3CCCCC3)cc2)c1,–,?,–,–,16µM,–
COc1ccc(S(=O)(=O)Nc2cc3c(cc2N2CCOCC2)n(C)c(=O)n3C)cc1,·,·,–,·,·,·
O=C1c2cccnc2C(Nc2ccc(Cl)cc2)N1Cc1cccs1 (stereo not drawn),–,·,·,·,4.5µM,·
CCn1c(=O)c2cc(C(=O)N(C)c3ccccc3F)sc2c2ccccc21,·,·,·,·,25.1µM,·
CC(C)CCC[C@@H](C)[C@@H]1CC[C@@H]2[C@H]3CC[C@H]4C[C@@H](N)CC[C@@]4(C)[C@@H]3CC[C@]21C,–,–,·,–[11.4 µM],–[13.5 µM],·
COc1cc(S(=O)(=O)Nc2ccc(C)cc2)ccc1N=Cc1c(C)c(C#N)c(=O)n(C)c1O,–,·,·,·,–,·
CC[C@@H]1/C=C(\C)C[C@H](C)C[C@H](OC)[C@H]2O[C@@](O)(C(=O)C(=O)N3CCCC[C@H]3C(=O)O[C@H](/C(C)=C/[C@@H]3CC[C@@H](O)[C@H](OC)C3)[C@H](C)[C@@H](O)CC1=O)[C@H](C)C[C@@H]2OC,–,·,·,·,–,·
CCOC(=O)c1ccc(NC(=S)NNC(=O)COC)cc1,–,–,·,–,8.9µM,–
Cc1c(Cl)cccc1NC(=O)CNCc1ccccc1F,–,·,·,·,–,·
SMILES,IMPase Li cell,HPGD inh,IMPase cell inh,ALOX12 inhib,ALDH1A1 inh,PNC assembly inh
CCOc1cnn(-c2cc(Oc3ccc(C)cc3)ncn2)c(=O)c1Cl,–,–,–,–,11µM,–
Cc1ccc(C(=O)CC2(O)C(=O)N(CN3CCOCC3)c3ccccc32)cc1 (stereo not drawn),–,–,–,–,14µM,–
O=C(CC1SC2=NCCN2C1=O)Nc1ccc(Br)cc1 (stereo not drawn),–,–,·,–,–,?
COc1ccc(-c2nc3ccccc3s2)cc1NC(=O)c1cc2ccccc2o1,·,·,–,·,·,·
CCc1ccccc1OCC(=O)Nc1ccc(S(=O)(=O)Nc2nc(C)cc(C)n2)cc1,·,·,–,·,·,·
CC(C)c1ccc(O)c(O)c(=O)c1 (tested in a mixture with another compound),–,–,·,?,–[13.5 µM],·
COc1cccc(C2CC(=O)N3CN(c4cccc(Cl)c4C)CSC3=C2C#N)c1OC (stereo not drawn),–,7.9µM,–,?,3.2µM,?
Cc1onc(-c2c(F)cccc2Cl)c1C(=O)NC(=S)NC1CCSC1=O (stereo not drawn),–,?,·,–,10µM,–
O=C(CC1Sc2ncnn2C1=O)Nc1ccc(Br)cc1 (stereo not drawn),–,16µM,–,–,7.9µM,–
Cc1ccc(N2CCN(C(=S)c3ccc(-c4cccc([N+](=O)[O-])c4)o3)CC2)cc1,–,·,·,·,3.16µM,·
NNC(=O)c1nnn(-c2nonc2N)c1-c1cccs1,–,–,–,–,11.2µM,–
COc1cc(NC(=S)Nc2ccc(Br)cc2Cl)c(OC)cc1Cl,–,–,–,–,28µM,–
CCCc1c(O)nc(SC2CC(=O)N(c3cc(OC)ccc3OC)C2=O)[nH]c1=O (stereo not drawn),–,–,–,–,–,–
CC(=O)OC[C@H]1O[C@@H](CCO/N=C2/[C@H]3O[C@@H]3[C@@H](O)[C@H]3[C@H]2CCn2c(=O)n(-c4ccccc4)c(=O)n23)C=C[C@@H]1OC(C)=O,·,·,·,·,–[13.5 µM],·
C=CCn1c(SCc2nc3sc(C(=O)O)c(C)c3c(=O)[nH]2)nnc1-c1ccc(C(C)(C)C)cc1,·,·,·,·,20µM,·
CC(C)C[C@@H](CC(=O)N[C@@H](CCC(=O)O)CC(=O)O)NC(=O)[C@@H]1CNCC[C@H]1NC(=O)C[C@H](CCCN)NC(=O)C[C@H](Cc1ccccc1)NC(=O)[C@@H]1CCCC[C@H]1N,–,–,·,–,–,·
N#CC1=C(N)Oc2cc(O)ccc2C1c1cccs1 (stereo not drawn),–,–,–,–,?,-106
COc1ccc2[nH]cc(CCNc3nc(-c4c(C)noc4C)nc4ccccc34)c2c1,–,·,·,·,?,·
O=C(NC(=S)Nc1ccc(CN2CCOCC2)cc1)c1cccc([N+](=O)[O-])c1,–,–,·,–,12.6µM,-100.0

# High-throughput results as filed in PubChem.
